Results filed as inconclusive are left out. The source made the active and inactive calls. Unless noted, calls come from the whole dose curve; as a rule, active = well fitted curve in the direction sought with a large enough effect; inconclusive = small, poorly fitted or top-dose-only effect, or another doubt; inactive = no such curve, though single readings can be large; an effect the other way counts as inactive or inconclusive.
Key:
[1] = qHTS for Inhibitors of Plasmodium falciparum (DD2) proliferation (AID 504314);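 note: parasite DNA measured by SYBR Green fluorescence after red cell lysis; plate controls were DMSO vehicle for no effect and artemisinin wells for full effect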
Summary of the method: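 SYBR Green growth assay: 72 h compound exposure of infected red cells (2.5% hematocrit, 0.3% parasitemia), then lysis and overnight dye staining, fluorescence 485/535 nm. Values scaled between DMSO and 0.29 uM artemisinin controls.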

[2] = qHTS for Inhibitors of Plasmodium falciparum (GB4) proliferation (AID 504315);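 note: 0% = DMSO vehicle and -100% = 0.29 µM artemisinin control; nearly all actives have a fitted effect of over 50% in size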
Summary of the method: (§1)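 Parasite growth measured as SYBR Green DNA fluorescence (ex 485, em 535 nm) after overnight lysis following 72 h culture at 37 °C, 0.3% parasitemia, 2.5% hematocrit. Values normalized against DMSO and 0.29 uM artemisinin controls, with plate-stack correction.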

[3] = qHTS for Inhibitors of Plasmodium falciparum (CP250) proliferation (AID 504320);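 note: plate controls were DMSO vehicle for no effect and 0.29 µM artemisinin control for full effect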
Summary of the method: as §1

[4] = biological target: Atrial natriuretic peptide receptor 1 (Homo sapiens) (UniProt P16066); test: Natriuretic polypeptide receptor (hNpr1) antagonism - Pilot CMLD screen (AID 1347052; calls by dose curve;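 note: HEK293 cells with hNpr1 stimulated by hNppA peptide at 0.1 nM; cGMP level read as GloSensor luciferase luminescence after agonist stimulation; series mostly up to about 9.2 µM; % is set by controls: 0 for no effect and ±100 for the full control effect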)
[5] = biological target: Cytochrome P450 2C9 (Homo sapiens) (UniProt P11712); test: qHTS Assay for Inhibitors and Substrates of Cytochrome P450 2C9 (AID 883); note: nearly all actives have a fitted effect of over 60% in size; note: potency is the fitted concentration of half-maximal effect; for activity change, negative = inhibition: % is set by controls: 0 for no effect and ±100 for the full control effect
Summary of the method: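 CYP2C9 deoxyluciferin hydroxylation, 37C, 60 min with NADPH regeneration; 10nM enzyme, 100uM Luciferin-H (KM). Glo detection reagent stopped reaction; luminescence normalized to sulphaphenazole (57uM) full inhibition.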

[6] = biological target: Cytochrome P450 2C19 (Homo sapiens) (UniProt P33261); test: qHTS Assay for Inhibitors and Substrates of Cytochrome P450 2C19 (AID 899); note: potency is the fitted concentration of half-maximal effect; nearly all actives have a fitted effect of over 60% in size
Summary of the method: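 In 50mM KPO4, the reaction held 5nM enzyme and KM-level (10uM) Luciferin-H EGE; it ran 60 min at 37C after NADPH regeneration and a 10 min compound preincubation. Luminescence values were scaled to 57uM ketoconazole as complete inhibition.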

[7] = biological target: Cytochrome P450 3A4 (Homo sapiens) (UniProt P08684); test: qHTS Assay for Inhibitors and Substrates of Cytochrome P450 3A4 (AID 884); note: potency is the fitted concentration of half-maximal effect; nearly all actives have a fitted effect of over 50% in size
Summary of the method: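 Luminescent readout of luciferin produced by CYP3A4 (20 nM) dealkylation of Luciferin-PPXE, 25 uM (its KM). NADPH-driven reaction ran 60 min at RT after 10 min compound preincubation; data scaled to 57 uM ketoconazole as 100% inhibition.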

[8] = qHTS for Inhibitors of Plasmodium falciparum (7G8) proliferation (AID 504316); note: nearly all actives have a fitted effect of over 65% in size; note: potency is the fitted concentration of half-maximal effect;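 for activity change, negative = inhibition: series mostly up to about 6.7 µM; 0% = DMSO vehicle and -100% = 0.29 µM artemisinin full kill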
Summary of the method: as §1

[9] = qHTS for Inhibitors of Plasmodium falciparum (HB3) proliferation (AID 504318);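 note: 0% = DMSO vehicle and -100% = artemisinin control; nearly all actives have a fitted effect of over 60% in size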
Summary of the method: as §1

Chain of Atrial natriuretic peptide receptor 1 (Homo sapiens) (P16066 whole entry, looked up): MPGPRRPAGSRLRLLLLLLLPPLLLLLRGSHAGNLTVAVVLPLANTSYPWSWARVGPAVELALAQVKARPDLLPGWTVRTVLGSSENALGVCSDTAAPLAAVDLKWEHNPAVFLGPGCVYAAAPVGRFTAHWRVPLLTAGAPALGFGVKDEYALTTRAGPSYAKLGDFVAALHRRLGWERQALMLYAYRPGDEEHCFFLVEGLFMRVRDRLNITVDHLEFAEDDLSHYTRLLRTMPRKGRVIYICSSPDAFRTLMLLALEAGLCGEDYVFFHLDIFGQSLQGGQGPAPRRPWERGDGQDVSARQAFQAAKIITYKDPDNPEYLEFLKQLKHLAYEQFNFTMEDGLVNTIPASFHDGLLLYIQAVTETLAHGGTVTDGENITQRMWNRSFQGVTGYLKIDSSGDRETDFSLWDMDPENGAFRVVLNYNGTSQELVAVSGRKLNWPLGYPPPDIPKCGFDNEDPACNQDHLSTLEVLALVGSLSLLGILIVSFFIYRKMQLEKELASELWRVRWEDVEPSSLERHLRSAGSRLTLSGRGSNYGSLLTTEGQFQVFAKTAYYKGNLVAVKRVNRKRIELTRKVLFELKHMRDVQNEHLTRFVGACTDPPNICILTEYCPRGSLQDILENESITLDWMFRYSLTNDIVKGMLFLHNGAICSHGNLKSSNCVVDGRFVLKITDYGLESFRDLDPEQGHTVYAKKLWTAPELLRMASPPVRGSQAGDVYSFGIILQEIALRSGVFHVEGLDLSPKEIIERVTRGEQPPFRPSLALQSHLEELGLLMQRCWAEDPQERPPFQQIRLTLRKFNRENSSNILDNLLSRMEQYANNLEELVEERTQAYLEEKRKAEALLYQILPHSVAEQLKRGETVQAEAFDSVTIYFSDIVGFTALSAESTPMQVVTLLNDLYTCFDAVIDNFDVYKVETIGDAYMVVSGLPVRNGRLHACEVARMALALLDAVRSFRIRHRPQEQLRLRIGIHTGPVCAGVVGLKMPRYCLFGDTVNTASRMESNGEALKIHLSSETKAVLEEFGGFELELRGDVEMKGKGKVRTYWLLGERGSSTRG
Chain of Cytochrome P450 2C9 (Homo sapiens) (P11712 whole entry, looked up): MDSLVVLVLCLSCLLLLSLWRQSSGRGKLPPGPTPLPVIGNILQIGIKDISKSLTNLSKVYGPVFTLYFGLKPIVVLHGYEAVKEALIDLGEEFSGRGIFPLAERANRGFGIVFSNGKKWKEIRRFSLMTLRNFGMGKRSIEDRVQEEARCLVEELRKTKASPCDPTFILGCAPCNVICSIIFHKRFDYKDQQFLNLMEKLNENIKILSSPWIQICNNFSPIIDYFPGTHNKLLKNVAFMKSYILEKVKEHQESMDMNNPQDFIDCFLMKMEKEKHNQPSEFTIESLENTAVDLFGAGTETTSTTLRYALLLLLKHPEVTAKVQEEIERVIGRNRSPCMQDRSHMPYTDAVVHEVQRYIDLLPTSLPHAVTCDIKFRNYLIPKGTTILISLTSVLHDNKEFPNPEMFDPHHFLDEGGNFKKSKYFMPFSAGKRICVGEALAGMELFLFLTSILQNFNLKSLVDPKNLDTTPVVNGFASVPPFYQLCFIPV
Chain of Cytochrome P450 3A4 (Homo sapiens) (P08684 whole entry, looked up): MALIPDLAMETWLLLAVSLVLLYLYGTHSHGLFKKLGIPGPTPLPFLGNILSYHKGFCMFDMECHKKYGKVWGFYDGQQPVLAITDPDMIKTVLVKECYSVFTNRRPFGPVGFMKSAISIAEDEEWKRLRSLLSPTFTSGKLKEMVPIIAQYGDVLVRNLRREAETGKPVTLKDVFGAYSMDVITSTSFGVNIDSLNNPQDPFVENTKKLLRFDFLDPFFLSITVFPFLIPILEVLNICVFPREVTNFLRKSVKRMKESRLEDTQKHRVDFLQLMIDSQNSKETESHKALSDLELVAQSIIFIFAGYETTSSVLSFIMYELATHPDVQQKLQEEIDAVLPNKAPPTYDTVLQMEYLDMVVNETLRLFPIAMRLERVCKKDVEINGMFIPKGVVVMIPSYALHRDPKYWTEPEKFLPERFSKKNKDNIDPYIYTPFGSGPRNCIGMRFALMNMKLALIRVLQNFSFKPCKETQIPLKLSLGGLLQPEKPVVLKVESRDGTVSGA
Chain of Cytochrome P450 2C19 (Homo sapiens) (P33261 whole entry, looked up): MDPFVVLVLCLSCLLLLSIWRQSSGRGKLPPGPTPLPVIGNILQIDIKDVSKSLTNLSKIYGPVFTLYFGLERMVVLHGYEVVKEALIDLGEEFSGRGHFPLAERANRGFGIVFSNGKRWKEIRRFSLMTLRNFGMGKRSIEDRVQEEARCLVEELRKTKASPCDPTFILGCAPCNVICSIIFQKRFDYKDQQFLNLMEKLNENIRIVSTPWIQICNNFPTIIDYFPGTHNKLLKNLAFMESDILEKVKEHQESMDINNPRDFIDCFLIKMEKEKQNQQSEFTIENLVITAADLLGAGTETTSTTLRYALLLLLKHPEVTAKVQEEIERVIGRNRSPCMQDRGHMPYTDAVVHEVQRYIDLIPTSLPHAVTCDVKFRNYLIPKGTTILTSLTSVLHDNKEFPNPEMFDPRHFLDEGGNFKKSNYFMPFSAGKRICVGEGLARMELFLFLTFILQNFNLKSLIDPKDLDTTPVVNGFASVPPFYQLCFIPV

COc1cc(CCN2C(=O)NC(c3ccccc3)C(C(C)=O)=C2C)cc(OC)c1OC (stereo not drawn)
inactive: Potency [1] | Potency [2] | Potency [3] | Potency [4]

COC1=C[C@H](C(=O)NC2CCN(Cc3ccccc3)CC2)[C@@]2(C)Cc3ccccc3[C@@H]2CC1=O
inactive: Potency [1] | Potency [2] | Potency [3] | Potency [4]

CCCCCCN1C(=O)CC[C@@]23C1=NC(C(=O)OC)=C(C(=O)OC)[C@@H]2N(Cc1ccccc1)c1ccccc13
inactive: Potency [1] | Potency [2] | Potency [3] | Potency [4]

COc1ccc(N2C=C3C(=O)C(C)(OC(=O)C4CCCC4)C(=O)C=C3C=C2c2ccsc2)cc1 (stereo not drawn)
inactive: activity, negative = inhibition [1] -0.73% [at 1.12 µM] | Potency [2] | Potency [3] | Potency [4]

COC(=O)[C@]1(C=C2c3ccccc3C[C@H](OC)[C@@H]2C)[C@@H]2CC=C[C@@H]21
inactive: Potency [1] | Potency [2] | Potency [3] | Potency [4]

COC(=O)[C@@H]1[C@@H](c2ccccc2)NC(=O)N(CCc2cc(OC)c(OC)c(OC)c2)[C@@H]1C
inactive: Potency [1] | Potency [2] | Potency [3] | Potency [4]

CCN1C(=NCCc2cccnc2)NC(CCc2ccccc2)C(C(=O)OC)=C1C (stereo not drawn)
inactive: Potency [1] | Potency [2] | Potency [3] | Potency [4]

CCCCCCCc1cc2ccccc2c2c(C=O)c(CCCC)c(C(=O)OC)n12
inactive: Potency [1] | Potency [2] | Potency [3] | Potency [4]

COc1ccc2c(c1)C(=O)[C@H](OC(=O)N[C@H]1CCCc3ccccc31)[C@@H](c1ccc(OC)c(Br)c1)O2
inactive: Potency [1] | Potency [2] | Potency [3] | Potency [4]

CCCCCCC1=Cc2cc(OC)c(OC)cc2C(C(C(C)=O)C(=O)OCC)O1 (stereo not drawn)
active: Potency [6] 1580 nM
inactive: activity change, negative = inhibition [5] 25.3% [at 11.4 µM]

C[C@@H]1CC[C@H]2C(=O)N3[C@@H](CC[C@@H](C)[C@@H]3c3ccc(Br)cc3)C(=O)N2[C@@H]1c1ccc(Br)cc1
active: Potency [5] 3980 nM

COc1ccc(-c2cnnc(CCCn3ccnc3-c3ccccc3)n2)cc1
active: Potency [7] 6310 nM

COC(=O)[C@H]1[C@H](CCc2ccccc2)NC(=O)N(Cc2ccccc2)[C@H]1C
inactive: Potency [1] | Potency [8] | Potency [9] | Potency [3] | Potency [4]

CCCCc1cc2c(cn1)=C(OC(=O)c1ccco1)C(C)(OC(=O)CC)C(=O)C=2 (stereo not drawn)
inactive: activity, negative = inhibition [1] 5.3% [at 1.12 µM] | Potency [9] | Potency [3] | Potency [4]
active: Potency [8] 1510 nM

COc1ccc(COC(=O)NN=C2C[C@@H](O)[C@@H](O)[C@@H]3[C@H]4C(=O)N(c5cccc(Oc6ccccc6)c5)C(=O)[C@@H]4CC[C@H]23)cc1
inactive: Potency [1] | Potency [8] | Potency [9] | Potency [3] | Potency [4]

CC[C@H](C)[C@@H](NC(=O)O[C@@H]1C(=O)c2cc(OC)ccc2O[C@H]1c1ccc(OC)c(Br)c1)C(=O)OC
inactive: Potency [1] | Potency [8] | Potency [9] | Potency [3] | Potency [4]

CC(C)=CCCC(C)=CCON=C1C[C@@H](O)[C@@H](O)[C@@H]2[C@H]3C(=O)N(C[C@@H]4CCCO4)C(=O)[C@@H]3CC[C@@H]12
inactive: Potency [1] | Potency [8] | Potency [9] | Potency [3] | Potency [4]

COCCN1C(=O)N[C@@H](c2cccc(C(F)(F)F)c2)[C@H](C(C)=O)[C@H]1C
inactive: Potency [1] | Potency [8] | Potency [9] | Potency [3] | Potency [4]

COC1=C[C@H](C(=O)NCc2ccccn2)[C@@]2(C)Cc3ccccc3[C@@H]2CC1=O
inactive: Potency [1] | Potency [8] | Potency [9] | Potency [3] | Potency [4]

COC(=O)NC(c1ccccc1)C1(C(=O)OC)C(=O)Cc2ccccc21 (stereo not drawn)
inactive: Potency [1] | Potency [8] | Potency [9] | Potency [3] | Potency [4]

COC(=O)CC(Oc1c(C)n(C)c2ccccc2c1=O)c1ccccc1 (stereo not drawn)
inactive: Potency [1] | Potency [8] | Potency [9] | Potency [3] | Potency [4]

CCN1C(=NCCc2ccc(Br)cc2)NC(c2ccccc2)C(C(=O)OC)=C1C (stereo not drawn)
inactive: Potency [1] | Potency [8] | Potency [9] | Potency [3] | Potency [4]

COC(=O)C1=C(C(=O)OC)[C@@H]2N(C)c3ccccc3[C@@]23C[C@@H](C(=O)OC)N(C(=O)c2cccs2)C3=N1
inactive: Potency [1] | Potency [8] | Potency [9] | Potency [3] | Potency [4]

CCN1C(=NCCCOC(C)C)N[C@@H](CCc2ccccc2)[C@H](C(=O)OC)[C@H]1C
inactive: Potency [1] | Potency [8] | Potency [9] | Potency [3] | Potency [4]

C=CCCCN1C=C(C(=O)OCC)C(c2ccccc2)NC1=O (stereo not drawn)
inactive: Potency [1] | Potency [8] | Potency [9] | Potency [3] | Potency [4]

COC[C@@H](O)[C@H]1OCc2ccccc2[C@H]1C=Cc1ccccc1
inactive: Potency [1] | Potency [8] | Potency [9] | Potency [3] | Potency [4]

COC(=O)C1=C(C(=O)OC)[C@@H]2Nc3ccccc3[C@@]23C[C@@H](C(=O)OC)N(C(=O)NC(C)(C)C)C3=N1
inactive: Potency [1] | Potency [8] | Potency [9] | Potency [3] | Potency [4]

COC(=O)[C@@H]1CC[C@H](C)[C@@H](c2ccc(C)cc2)N1C(=O)c1ccc(C=NO[C@H](C)c2cn([C@@H]3COC[C@@H]3O)nn2)cc1
inactive: Potency [1] | Potency [8] | Potency [9] | Potency [3] | Potency [4]

CCN1C(=O)N(C)C(c2ccccc2)C(C(=O)OC)=C1C (stereo not drawn)
inactive: Potency [1] | Potency [8] | Potency [9] | Potency [3] | Potency [4]

C=CCCCN1C(=O)NC(c2ccccc2)C(C(=O)OC)=C1C (stereo not drawn)
inactive: Potency [1] | Potency [8] | Potency [9] | Potency [3] | Potency [4]

C=CCOC(=O)N[C@@H](c1ccccc1)[C@@H](C)[N+](=O)[O-]
inactive: Potency [1] | Potency [8] | Potency [9] | Potency [3] | Potency [4]

CC(CCC(=O)OC[C@H]1O[C@H](C#Cc2ccccc2)C=C[C@H]1Oc1ccc(C)cc1)=NO[C@@H](C)c1cn([C@H](CO)Cc2ccccc2)nn1
inactive: Potency [1] | Potency [8] | Potency [9] | Potency [3] | Potency [4]

COC(=O)CCC(=O)OC1(C)C(=O)C=C2C=C(C3CC3)N(Cc3ccc4c(c3)OCO4)C=C2C1=O (stereo not drawn)
inactive: activity, negative = inhibition [1] -0.0348% [at 1.12 µM] | Potency [8] | Potency [9] | Potency [3] | Potency [4]

CCOC(=O)C1=CN(CCC=C(C)C)C(=O)NC1c1ccccc1 (stereo not drawn)
inactive: Potency [1] | Potency [8] | Potency [9] | Potency [3] | Potency [4]

CC(C)=CCCC(C)=CCON=C1C[C@@H](O)[C@@H](O)[C@@H]2[C@H]3C(=O)N(C[C@@H]4CCCO4)C(=O)[C@@H]3CC[C@H]12
inactive: Potency [1] | Potency [8] | Potency [9] | Potency [3] | Potency [4]

CCOC(=O)NN=C1C[C@@H](O)[C@@H](O)[C@@H]2[C@H]3C(=O)N(Cc4ccc5c(c4)OCO5)C(=O)[C@@H]3CC[C@H]12
inactive: Potency [1] | Potency [8] | Potency [9] | Potency [3] | Potency [4]

COc1cc2c(c(OC)c1)[C@H](C=Cc1ccccc1)[C@@H]([C@H](O)CO)OC2
inactive: Potency [1] | Potency [8] | Potency [9] | Potency [3] | Potency [4]

CC=CC1=CC2=CC(=O)C(C)(OC(=O)c3c(C)cc(O)cc3O)C(=O)C2=CO1 (stereo not drawn)
inactive: Potency [1] | Potency [8] | Potency [9] | Potency [3] | Potency [4]

COc1cc2c(cc1OC)C1OC(c3ccsc3)(C2)Oc2cc(C)oc(=O)c21 (stereo not drawn)
inactive: Potency [1] | Potency [8] | Potency [9] | Potency [3] | Potency [4]

CCN1C(=NCCOC)N[C@@H](c2ccccc2)[C@H](C(=O)OC)[C@H]1C
inactive: Potency [1] | Potency [8] | Potency [9] | Potency [3] | Potency [4]

COC(=O)C1=C(C(=O)OC)[C@@H]2N(C)c3ccccc3[C@@]23C[C@@H](C(=O)OC)N(C(=O)NC(C)(C)C)C3=N1
inactive: Potency [1] | Potency [8] | Potency [9] | Potency [3] | Potency [4]

C=CCC(C)(NCc1ccccc1)C(=O)OCC (stereo not drawn)
inactive: Potency [1] | Potency [8] | Potency [9] | Potency [3] | Potency [4]

O=C1OC2(CCCCC2)CC2=C1[C@H]1O[C@](c3ccsc3)(Cc3ccccc31)O2
inactive: Potency [1] | Potency [8] | Potency [9] | Potency [3] | Potency [4]

COC(=O)N[C@@H](c1cccc(F)c1)[C@@H](C)[N+](=O)[O-]
inactive: Potency [1] | Potency [8] | Potency [9] | Potency [3] | Potency [4]

C=CC[C@@H]1C=C(C(=O)OC)N(C(=O)C(F)(F)F)[C@@H](c2ccccc2Br)[C@@H]1C
inactive: Potency [1] | Potency [8] | Potency [9] | Potency [3] | Potency [4]

C=CCC12OC3(OC)CC1[C@H](C)[C@@H](c1ccccc1)C2[C@]3(O)CC=C (stereo partly drawn)
inactive: Potency [1] | Potency [8] | Potency [9] | Potency [3] | Potency [4]

Cc1cc2c(c(=O)o1)[C@H]1O[C@](c3ccsc3)(Cc3ccccc31)O2
inactive: Potency [1] | Potency [8] | Potency [9] | Potency [3] | Potency [4]

CC(C)(C(O)c1ccc([N+](=O)[O-])cc1)[N+](=O)[O-] (stereo not drawn)
inactive: Potency [1] | Potency [8] | Potency [9] | Potency [3] | Potency [4]

COC(=O)[C@H](Cc1ccccc1)NC(=O)O[C@@H]1C(=O)c2cc(Br)ccc2O[C@H]1c1ccc2c(c1)OCO2
inactive: Potency [1] | Potency [8] | Potency [9] | Potency [3] | Potency [4]

COc1ccc(C(O)C2=CCCC2=O)cc1 (stereo not drawn)
inactive: Potency [1] | Potency [8] | Potency [9] | Potency [3] | Potency [4]

CCOC(=O)CN1C(=O)NC(c2ccccc2)C(C(C)=O)=C1C (stereo not drawn)
inactive: Potency [1] | Potency [8] | Potency [9] | Potency [3] | Potency [4]

CCOC(=O)CN1C(=O)NC(c2cccc(C(F)(F)F)c2)C(C(=O)OC)=C1C (stereo not drawn)
inactive: Potency [1] | Potency [8] | Potency [9] | Potency [3] | Potency [4]

CCCCc1nc2c(c3c1C[C@H](C)OC3)CN(C(=O)C1CCCCC1)CC2
inactive: activity, negative = inhibition [1] -0.437% [at 1.12 µM] | Potency [8] | Potency [9] | Potency [3] | Potency [4]

CC(C)(C)Nc1oc(-c2ccccc2)nc1-c1ccccc1F
inactive: Potency [1] | Potency [8] | Potency [3] | Potency [4]

CCN1C(=O)N(S(=O)(=O)c2ccc(C)cc2)C(c2ccccc2)C(C(=O)OC)=C1C (stereo not drawn)
inactive: Potency [1] | Potency [8] | Potency [3] | Potency [4]

Source: PubChem BioAssay (NCATS)
